# Most compounds without a hit are left out; they make up all but 4.9% or so of the library.
# Beta apoptosis = blocks beta cell apoptosis; INS-1E cytokine-induced death, ATP luminescence, 48 h; percent of positive-control rescue, neutral wells zero; 300,000 tested, 0.8% active; protection from apoptosis, % (test concentration not listed);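 active = Every replicate reaches about 75%, or at least half do and their mean reaches it too, limit read from the data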;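 note: higher means more ATP so stronger rescue from cytokine killing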
# Mdm2 MdmX PPI = human Mdm2/MdmX binding inhibition. inhibition, % at 8 µM. SaOS-2 split-luciferase Mdm2/MdmX complementation, luminescence. O15151+Q00987. AID 485346. 330,000 tested, 3% active;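 active = inhibition of at least 50% at 8 µM in the primary screen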
# CSC inhib = cancer stem cell inhibition; cancer stem cell-like cells viability, luminescence; inhibition, % at 7.5 µM; 300,000 tested, 1.1% active; AID 2717; in the data active = inhibition above about 75%; tested in HMLE shEcad cells
# PP1 counter = counter-screen for PP5 inhibitors: inhibitors of human PP1-alpha; 320,000 tested, 0.9% active; purified PP1alpha, OMFP fluorescence; AID 2235; inhibition, % at 6.7 µM;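 active = inhibition above the mean inhibition of all tested compounds plus 3 SD, computed separately for each screening campaign, cut at about 15% in these data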
# PP5 inh = inhibitors of human protein phosphatase 5 (PP5); AID 1987; 320,000 tested, 0.18% active; P53041; purified PP5c, OMFP substrate fluorescence; inhibition, % at 6.7 µM;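 active = inhibition above the campaign's mean inhibition across all tested compounds plus 3 SD, cut at about 9.5% in these data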
# Target sequence (P53041 whole entry, looked up): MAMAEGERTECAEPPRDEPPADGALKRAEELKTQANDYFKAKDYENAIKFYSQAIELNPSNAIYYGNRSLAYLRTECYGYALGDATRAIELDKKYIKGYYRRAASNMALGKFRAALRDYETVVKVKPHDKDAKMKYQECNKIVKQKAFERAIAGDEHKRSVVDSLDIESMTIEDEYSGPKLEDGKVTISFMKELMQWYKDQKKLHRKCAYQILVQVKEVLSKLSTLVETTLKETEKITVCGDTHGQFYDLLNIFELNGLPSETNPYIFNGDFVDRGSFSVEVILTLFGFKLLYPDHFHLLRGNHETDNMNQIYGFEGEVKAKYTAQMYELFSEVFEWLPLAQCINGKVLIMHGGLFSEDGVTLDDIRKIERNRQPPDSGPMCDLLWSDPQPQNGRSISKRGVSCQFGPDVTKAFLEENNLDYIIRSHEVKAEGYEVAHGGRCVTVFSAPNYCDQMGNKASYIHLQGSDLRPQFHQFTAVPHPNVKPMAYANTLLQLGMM
# Calb FLC = affects C. albicans growth with fluconazole; C. albicans CaCi-2 (fluconazole-resistant clinical isolate) + fluconazole, Alamar Blue growth, 48 h; growth inhibition, % (test concentration not listed); 300,000 tested, 0.57% active; AID 1979;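 active = growth inhibition above about 58% in most replicates, limit read from the data, passing the limit was not always enough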;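 note: all wells also contain fluconazole at 8 µg/ml as a sub-toxic cotreatment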
# Mdm2 MdmX conf = human Mdm2/MdmX binding inhibition, confirmed. 10,000 tested, 55% active. luminescent assay. shares compounds with Mdm2 MdmX PPI. inhibition, % at 8 µM; in the data active = inhibition above about 40%
# FLuc counter = full-length luciferase inhibition in Mdm2/MdmX counter-screen; shares compounds with Mdm2 MdmX PPI; SaOS-2 full-length luciferase counterscreen, luminescence; inhibition, % at 8 µM; 6,200 tested, 77% active;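 active = mean inhibition at 8 µM reaching about 37%, which flags the compound as non-specific, limit read from the data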;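 note: p53-null SaOS-2 cells with luciferase driven by a doxycycline-inducible promoter; compound on cells about two nights before reading with doxycycline added after day one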
# Hits are given with their value; i = inactive; ? = inconclusive; nt = no result shown.
SMILES,Beta apoptosis,Mdm2 MdmX PPI,CSC inhib,PP1 counter,PP5 inh,Calb FLC,Mdm2 MdmX conf,FLuc counter
Cc1c(N=C2N=C(NC(=O)c3cccs3)c3ccccc32)c(=O)n(-c2ccccc2)n1C,i,78,i,i,i,i,i,nt
CC1CCC(C(C)C)C(OC(=O)Cn2c(-c3ccc(Cl)cc3)[n+](C)c3ccccc32)C1 (stereo not drawn),100,100,i,i,i,i,96,52
C=CCOc1c(Br)cc(/C=N/NC(=O)Cc2ccc(C(F)(F)F)cc2[N+](=O)[O-])cc1OC,i,57,i,i,i,i,i,nt
CCc1ccc(-c2cc3c(=O)n(CC(=O)N4CCCC4)nc(C)n3n2)cc1,i,i,i,i,i,i,nt,nt
O=C(CCN1C(=O)S/C(=C\c2ccccc2)C1=O)NCCCn1ccnc1,i,i,i,i,i,i,nt,nt
COc1ccc(CN(CC2CCC(C(=O)O)CC2)C(=S)Nc2cccc(C)c2)cc1 (stereo not drawn),i,i,i,i,i,?,nt,nt
CCCCCn1c(=NC(=O)c2cccnc2)c(C#N)cc2c(=O)n3cccc(C)c3nc21,i,73,i,i,i,i,51,42
CCC12C(=O)C(CC)(C(c3ccccc3)=C1c1ccccc1)[C@@H]1C(=O)N(c3ccccc3)C(=O)C12 (stereo partly drawn),i,53.8,i,i,i,i,65.1,59.3
Cn1ncc(Br)c1NC(=O)Nc1ccccc1,nt,i,nt,i,i,i,nt,nt
O=c1c(Cl)nc2cc(Cl)ccc2n1CCNc1ncc(C(F)(F)F)cc1Cl,i,96.8,i,i,i,i,43.4,i
COc1ccc(-c2noc(C3CCCN(C(=O)Nc4ccccc4F)C3)n2)cc1 (stereo not drawn),i,i,i,i,i,i,nt,nt
NC(=O)C1CC12c1ccccc1-c1ccccc12 (stereo not drawn),i,i,i,i,i,i,nt,nt
Cc1cc(CNC(=O)COc2ccc(F)cc2Cl)cc(C)c1O,i,i,i,i,i,i,nt,nt
C=CCn1c(SCC(=O)Nc2cccnc2Cl)nnc1-c1ccccc1F,i,i,i,i,i,i,nt,nt
CC(C)C(NC(=O)c1ccccc1NC(=O)c1ccccc1)C(=O)NNC(=O)c1ccncc1 (stereo not drawn),i,i,i,i,i,i,nt,nt
Cc1ccc(C(C(=O)NC2CCCC2)N2CCCCC2)cc1 (stereo not drawn),nt,i,i,i,i,i,nt,nt
COc1cccc(N2CCN(c3ncnc4c3cnn4-c3ccc(C)cc3C)CC2)c1,i,90,i,i,i,i,100,i
O=C(CCCN1C(=O)c2ccccc2C1=O)NCCc1ccc(OC(F)F)cc1,i,i,i,i,i,i,nt,nt
CCN1C(=O)[C@@H]2[C@@H](c3ccc(-c4ccc(Cl)c(Cl)c4)c(OC)c3)N3CCC[C@@]3(C(=O)OC)[C@@H]2C1=O,i,67,i,i,i,nt,i,nt
Cc1c(C#N)c(N)nc2c3c(sc12)NC(=O)CC3c1ccc(Cl)cc1 (stereo not drawn),i,92,i,i,i,i,i,nt
CC(C)=CCCC1(C)C=Cc2c(c(C)cc3c2[nH]c2cc(O)ccc23)O1 (stereo not drawn),nt,69,93,i,i,i,i,nt
c1ccc(C(c2ccccc2)N2CCN(c3nc4ccccc4n4cnnc34)CC2)cc1,108,68,i,i,i,i,i,nt
COC(=O)N1[C@H](C)C=C[C@]1(Cc1ccccc1)C(=O)NCCCNc1ncc(C(F)(F)F)cc1Cl,nt,i,i,i,i,i,nt,nt
CCCC(=O)Nc1ccc(-c2csc(N/N=C\c3ccncc3)n2)cc1,i,65,i,i,i,i,i,nt
O=C(Cn1cc(C(=O)C2CC2)c2ccccc21)NC1CCCC1,i,i,i,i,i,i,nt,nt
SMILES,Beta apoptosis,Mdm2 MdmX PPI,CSC inhib,PP1 counter,PP5 inh,Calb FLC,Mdm2 MdmX conf,FLuc counter
O=C(CCl)Nc1cccc(S(=O)(=O)NC2=NCCCCC2)c1,i,62,i,nt,nt,nt,69,i
CC(C)N1CCC2(CC1)N=C(c1ccc3c(c1)OCO3)CC(c1cc(Cl)ccc1O)N2 (stereo not drawn),i,70,i,i,i,i,i,nt
CC(=O)Nc1ccc(Nc2nc(C)c([N+](=O)[O-])c(Nc3ccccc3)n2)cc1,i,58,i,i,i,i,i,nt
CCC1Nc2ncnc(N3CCN(c4ccccc4)CC3)c2N(Cc2ccc(Br)cc2)C1=O (stereo not drawn),i,53,i,i,i,i,i,nt
COC(=O)C1SCC2C(=O)N(Cc3ccc(Cl)c(Cl)c3)CC(=O)N21 (stereo not drawn),i,i,i,i,i,i,nt,nt
CC1CCc2sc3c(c2C1)c(=O)n(CC(=O)O)c(=O)n3Cc1ccc(Cl)cc1 (stereo not drawn),i,i,i,i,i,i,nt,nt
NC(=O)C1CCN(C(=O)CCSCc2ccc(Cl)c(Cl)c2)CC1,i,i,i,i,i,i,nt,nt
FC(F)(F)c1cccc(NC(=S)N(CCCN2CCCC2)Cc2cccn2Cc2ccc(Cl)cc2)c1,i,96,130,i,i,i,54,i
COc1ccc(NC(=O)C2CCCNC2=O)cc1 (stereo not drawn),i,i,i,nt,nt,i,nt,nt
CN(C(=O)COC(=O)c1ccc2c(=O)n3c(nc2c1)CCC3)C1CCS(=O)(=O)C1 (stereo not drawn),i,i,i,i,i,i,nt,nt
CC(=O)Nc1ccc(C(=O)COC(=O)c2ccco2)c(F)c1,i,i,i,i,i,nt,nt,nt
CC(C)(C)OC(=O)n1cc(CCO)c2ccccc21,i,i,i,i,i,nt,nt,nt
CC(C)c1cccc(-c2ccc3c(c2)S(=O)(=O)c2cccc(C(=O)NCc4ccccc4Cl)c2C3=O)c1,i,89,i,nt,nt,nt,i,nt
O=C(Nc1ccccc1N1CCOCC1)c1cc(-c2ccco2)nc2ccccc12,i,70,i,i,i,i,53,68
O=C(CCl)Nc1ccccc1Sc1ccc(Cl)cc1,i,79,i,i,i,i,71,55
O=C(Nc1ccc(C(F)(F)F)cc1)c1cc(-c2cccnc2)nc2ccc(Br)cc12,i,57,i,i,i,i,i,nt
Cc1cc(NC(=O)c2ccccc2F)n(-c2nc3ccccc3[nH]2)n1,i,i,i,i,i,i,nt,nt
Cn1c(=O)[nH]c(=O)c2c1nc(N/N=C/c1cccnc1)n2Cc1ccc(Cl)cc1,i,62,i,i,i,i,i,nt
CCOc1ccc(NC(=NCc2ccc3c(c2)OCO3)SC2CC(=O)N(c3ccccc3)C2=O)cc1 (stereo not drawn),nt,60,i,i,i,i,i,nt
O=C(/C=C/c1ccc(Cl)cc1)c1cccnc1,i,i,i,i,i,i,nt,nt
O=c1[nH]c2ccccc2c(O)c1SCCO,i,i,i,i,i,i,nt,nt

# From PubChem
